From PubChem BioAssay AID493030 (The Scripps Research Institute Molecular Screening Center, 2011)
About 1,500 (65%) of roughly 2,300 compounds were called active.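 How the source made its calls: active means mean inhibition over three repeats above a set limit taken from the earlier primary screen (cut at about 30% in these data); inactive means the rest.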 So high a share suggests a set chosen from earlier hits. These entries were drawn from the full list.

Biological target: Platelet-activating factor acetylhydrolase 2, cytoplasmic (Homo sapiens) (UniProt Q99487)
Experiment: inhibition of cytoplasmic PAF acetylhydrolase 2 – biochemical, fluorescence polarization, human, confirmation (AID 493030);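 further: inhibitor blocks binding of rhodamine activity probe so polarization falls; 0% = enzyme with DMSO and 100% = wells lacking PAFAH2 protein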
Settings: recombinant PAFAH2, FP-rhodamine activity probe, at 3.39 µM, hits give high values

Structure (SMILES) | inhibition
COCCNC(=O)/C(C#N)=C/c1cccc(OCc2ccccc2)c1 | 12% (inactive)
O=C(Nc1nnc(SCc2c(Cl)cccc2Cl)s1)c1cccc([N+](=O)[O-])c1 | 52% (active)
Cn1cccc1C(=O)OCC(=O)c1ccc(Br)s1 | 21% (inactive)
COc1cc(/C=C/C(=O)OCC(=O)Nc2cccc(Oc3ccccc3)c2)ccc1O | 61.8% (active)
C=CCOc1ccc(/C=C/C(=O)OCC(=O)NC(C)c2ccc(F)cc2)cc1 (centres undefined) | 32.5% (active)
Cc1cnc(NC(=O)CSc2c(Cl)cccc2Cl)s1 | 21.7% (inactive)
O=C(COC(=O)c1ccccc1Cl)NC1CCCCCCC1 | 70.3% (active)
Oc1c(Cl)cc(Cl)c(Cl)c1Cc1c(O)c(Cl)cc(Cl)c1Cl | 23.1% (inactive)
CCC(C)c1ccc(NC(=O)COC(=O)C2CCCC2)cc1 (centres undefined) | 21.6% (inactive)
O=C(COC(=O)c1ccccc1C(=O)c1ccccc1)c1ccco1 | 33.5% (active)
O=C(COC(=O)/C=C/c1cccs1)NC1CCCCC1 | 87.9% (active)
O=C(OCc1nc2ccccc2[nH]1)C1CCCCC1 | 51.7% (active)
CCc1ccc(C(=O)OCC(=O)Nc2cccc(S(=O)(=O)NC3=NCCCCC3)c2)cc1 | 51.8% (active)
COc1ccc(C(=O)O/N=C(\N)Cc2ccc(Cl)cc2Cl)cc1OC | 80.9% (active)
Cc1ccc(/C=C/C(=O)OCC(=O)Nc2cccnc2Cl)cc1 | 23.7% (inactive)
O=C(COC(=O)/C=C/c1cccc(Cl)c1)NCc1cccs1 | 35% (active)
O=C(COC(=O)c1ccc2ncsc2c1)Nc1ccc(Cl)cc1 | 76.2% (active)
C/C=C/C=C/C(=O)OCC(=O)Nc1ccc(Cl)cc1 | 82.9% (active)
O=c1oc(/C=C/c2ccccc2)nc2ccccc12 | 79.7% (active)
CCC1OC(c2ccc([N+](=O)[O-])cc2)=Nc2ccccc21 (centres undefined) | 13.7% (inactive)
Cc1cc(C(=O)NNC(=O)c2ccccc2O)c(C)o1 | 23.2% (inactive)
O=C(COC(=O)C1CC2C=CC1C2)Nc1ccccc1 (centres undefined) | 69.6% (active)
O=C(COC(=O)/C=C/c1ccc(OC(F)F)cc1)NC1CCCCC1 | 62.1% (active)
CC1CC1C(=O)OCC(=O)Nc1cccc(F)c1 (centres undefined) | 83.6% (active)
CCOc1ncccc1C(=O)OCC(=O)Nc1cccc(S(=O)(=O)N2CCCCCC2)c1 | 57.6% (active)
NC(=O)Nc1ccc(C(=O)OCC(=O)NC2CCCc3ccccc32)cc1 (centres undefined) | 67.4% (active)
O=C(ON=C1CCN(S(=O)(=O)c2ccccc2)CC1)c1ccc(Cl)cc1 | 87.2% (active)
Cc1cc(NC(=O)COC(=O)/C=C/c2ccc(C)o2)no1 | 14.1% (inactive)
Cc1ccc(S(=O)(=O)N(C)C)cc1NC(=O)COC(=O)/C=C/c1cccs1 | 51.7% (active)
